Test results published in PubChem BioAssay AID748 (Sanford-Burnham Center for Chemical Genomics, 2007).
Among all 96,000 compounds or so, about 100 (0.1%) were called active.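 How the source made its calls: active means displacement above 50% at 20 µM plus a fluorescence interference ratio under 1.5; inactive means the rest.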 Many of the other results were omitted from the sample, so actives are more common in it than they were. Entries with a potency or affinity are not part of this list.

Target: Bcl-2-like protein 10 (Homo sapiens) (UniProt Q9HD36)
Assay: Bcl-B/TR3 peptide binding disruption – biochemical, fluorescence polarization, FITC-TR3 peptide, selectivity assay for Bfl-1 inhibitor project, primary screen (AID 748);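 further: plate controls were wells without compound for no effect and wells lacking Bcl-B protein for full effect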
Conditions: FP displacement of FITC-TR3 peptide from Bcl-B; at 20 µM; hits give high values

SMILES | displacement
CCOc1cc(/C=C2\SC(=S)N(Nc3ccccc3)C2=O)ccc1O | -87.6% (inactive)
O=c1oc2c3c4c(cc2c2c1CCC2)OCCN4CCC3 | 49.8% (inactive)
COc1ccc(-c2c(C)nn(-c3ccccc3)c2N)cc1 | -8% (inactive)
CC(C)(C)C(=O)Nc1nc(C2CCCN2S(=O)(=O)c2ccc(Cl)cc2)cs1 (stereo not drawn) | -7.5% (inactive)
Cc1nc2sc3c(c2c(=O)[nH]1)CCC3 | -1.1% (inactive)
NC(=O)Cn1c(=O)n(CCCC(=O)NC2CCN(Cc3ccccc3)CC2)c(=O)c2ccccc21 | 4.2% (inactive)
COc1ccccc1NC(=O)Cc1noc(CSc2cccc[n+]2[O-])n1 | -8.6% (inactive)
CCOC(=O)C1CCN(Cc2nc3ccccc3c(=O)n2-c2ccc(F)cc2)CC1 | -6.2% (inactive)
Brc1ccc(-c2nn3c(-c4ccco4)nnc3s2)o1 | 30% (inactive)
CN1CCN(c2ccc(NC(=O)Cc3ccccc3)cc2)CC1 | -5.5% (inactive)
COc1ccc(N2Cc3cccc(C(=O)N4CCN(C(=O)c5ccco5)CC4)c3C2=O)cc1 | 36.1% (inactive)
O=C(Nc1ccc(-c2nnc(-c3ccco3)o2)cc1)C(c1ccccc1)c1ccccc1 | 3.9% (inactive)
CC(CC(=O)N1CCc2ccccc21)c1ccccc1 (stereo not drawn) | 6.2% (inactive)
Cc1ccc(S(=O)(=O)NNC(=O)C2Cc3c(ccc4ccccc34)O2)cc1 (stereo not drawn) | -1.6% (inactive)
O=C(OC1CCCCC1)c1ccc(NC(=O)C2CCCCC2)cc1 | 6.4% (inactive)
CCC(=O)c1cc(-c2nc3ccccc3n2C)n(C)c1 | 3.7% (inactive)
Cc1ccccc1C(=O)c1cccn1CC(=O)NCc1ccc2c(c1)OCO2 | -0.3% (inactive)
CCC1=NNc2cccc3c(OC)ccc1c23 | 83.6% (active)
NC(=O)c1cc(Cc2ccccc2)sc1NC(=O)c1ccco1 | 0% (inactive)
CC(C)CN(C(=O)COC(=O)c1cc2ccccc2oc1=O)C1CCS(=O)(=O)C1 (stereo not drawn) | -8.2% (inactive)
Cn1c(N2CCN(C(=O)NCc3ccccc3)CC2)nc2ccccc21 | 6.9% (inactive)

SMILES | displacement
Cn1c2ccccc2c2c(C(=O)NCc3ccco3)cn(C3CCCCC3)c(=O)c21 | 11.7% (inactive)
Nn1c(SCc2ccccc2)nnc1-c1ccco1 | -4.8% (inactive)
Cc1nc(SCC(=O)NCc2ccco2)[nH]c(=O)c1C | -5.3% (inactive)
CCOC(=O)C1CCCN(C/C(O)=C(\C#N)c2nc(-c3ccc(Cl)cc3)cs2)C1 (stereo not drawn) | 0% (inactive)
Cc1cc(C)n(C(=O)CCN2C(=O)c3ccccc3C2=O)n1 | -3.1% (inactive)
Cc1ccc2c(Cl)cc(Cl)c(OCC(=O)NCc3ccco3)c2n1 | 56.5% (active)
O=C(CSCc1ccc(Cl)cc1)c1ccco1 | 16.6% (inactive)
COC(=O)C1Sc2[nH]c(=O)sc2C2c3ccccc3OC(=O)C12 (stereo not drawn) | 0% (inactive)
COc1ccc(OCCC(=O)OCC(=O)NCc2ccco2)cc1 | 16.1% (inactive)
COc1cc(NC(=O)C2CCCCC2)c2ncccc2c1 | -2.9% (inactive)
CC1(C)C(=O)Nc2ccccc2N1C(=O)COC(=O)C1CCCCC1 | -3.4% (inactive)
CCc1nnc(NC(=O)C(=O)NCCOC(=O)c2ccccc2Cl)s1 | -14.4% (inactive)
Cc1ccsc1/C=N/n1cnc2sc(C)c(C)c2c1=O | -9.7% (inactive)
COc1ccccc1-n1c(C)nc2cc(C(=O)O)ccc21 | -9.1% (inactive)
Cc1cc(C)n(-c2ccc(C(=O)Nc3ccc4c(c3)OCO4)cc2)n1 | -4.8% (inactive)
CCCC(=O)Nc1cccc(-c2nc3cc(C)c(C)cc3o2)c1 | -1.8% (inactive)
NC1=NS(=O)(=O)NC1c1cccc(Cl)c1 (stereo not drawn) | -0.7% (inactive)
Cc1c(NS(=O)(=O)c2cccc(C(=O)NCc3ccccc3)c2)c(=O)n(-c2ccccc2)n1C | 0.4% (inactive)
CCCCOC(=O)Cn1c(=O)n(CC(=O)OCCCC)c2ccccc21 | 3.3% (inactive)
Cc1cc(=O)oc2cc(OCC(=O)N3CCc4ccccc4C3)ccc12 | -2.9% (inactive)
COc1ccc(CNCC(O)(c2ccccc2)c2ccc(Cl)cc2)cc1 (stereo not drawn) | -0.9% (inactive)

SMILES | displacement
O=C(COC(=O)CCc1ccccc1)Nc1ncc(Cl)cc1Cl | 24.2% (inactive)
O=C(O)c1cn[nH]c1-n1cnnn1 | 0.2% (inactive)
ON=Cc1cccn1-c1ccccc1 | 3.4% (inactive)
COc1ccc(Nc2nc(N3CCCC3)c3ccccc3n2)cc1 | 12.9% (inactive)
O=C(CN1C(=O)NC2(CCc3ccccc32)C1=O)c1ccc2c(c1)OCCO2 (stereo not drawn) | -13.7% (inactive)
O=C(NCCO)c1ccc2nc(-c3ccco3)c(-c3ccco3)nc2c1 | 26.6% (inactive)
CCS(=O)(=O)/N=C(\N)c1ccccc1 | 2.5% (inactive)
Clc1ccc(CN(Cc2ccccc2)C(c2cccs2)c2nnnn2C2CCCC2)cc1 (stereo not drawn) | -9.7% (inactive)
Cc1ccc2cccc(SCC(=O)N3CCOCC3)c2n1 | 1.9% (inactive)
O=C(c1ccc(N2CCNCC2)cc1)c1cccnc1 | -3.4% (inactive)
COc1ccc(N=C2SC(CC(=O)Nc3ccccc3)C(=O)N2CC2CCCO2)cc1 (stereo not drawn) | -7.7% (inactive)
CC(C(=O)OCC(=O)Nc1ncc(Cl)cc1Cl)N1C(=O)c2ccccc2C1=O (stereo not drawn) | 21.3% (inactive)
Cc1cc(C(F)F)n2ncc(C(=O)N3CCC(C(N)=O)CC3)c2n1 | 10.5% (inactive)
O=C1CN(C(=O)c2cnccn2)c2ccccc2N1 | 7% (inactive)
COC(=O)c1ccc(C2Nc3ccc(/C(C)=N/NC(=O)C(OC)c4ccccc4)cc3C3C=CCC32)cc1 (stereo not drawn) | 5.4% (inactive)
Cc1cccc(NC(=O)c2cc(-c3ccco3)nc3ccccc23)n1 | 41.4% (inactive)
CC(=O)c1c(COC(=O)c2ccco2)nc2ccccc2[n+]1[O-] | 68.3% (active)
CCOC(=O)CCc1c(C)nc2cc(-c3ccccc3OC)[nH]n2c1=O | 4% (inactive)
CSc1ccc(S(=O)(=O)Nc2ccc3c4c(cccc24)CC3)cc1 | 0.8% (inactive)
O=C(c1coc(=O)c(Br)c1)N1CCCc2ccccc21 | 18% (inactive)
CCOC(=O)Cn1c(=O)oc2cc(S(=O)(=O)N3CCC(N4CCCCC4)CC3)ccc21 | 10% (inactive)
